Reference: the supplement of paper PMC11732987, “Enantioselective OTUD7B fragment discovery through chemoproteomics screening and high-throughput optimisation” (Communications Chemistry, 2025)

Assays:
Assay in all cases: log2 ratio of Biotin-Ahx-Ub-VS probe labelling (fragment/DMSO); higher = less target engagement (more negative = stronger competition), active = hit call of the paper (q ≤ 0.05, log2 ratio ≤ -1)
Settings in all cases: compound concentration: 200 uM; treatment time: 3 h
[1] = target: T1, USP42 (UniProt Q9H9J4)
T1 sequence (whole entry): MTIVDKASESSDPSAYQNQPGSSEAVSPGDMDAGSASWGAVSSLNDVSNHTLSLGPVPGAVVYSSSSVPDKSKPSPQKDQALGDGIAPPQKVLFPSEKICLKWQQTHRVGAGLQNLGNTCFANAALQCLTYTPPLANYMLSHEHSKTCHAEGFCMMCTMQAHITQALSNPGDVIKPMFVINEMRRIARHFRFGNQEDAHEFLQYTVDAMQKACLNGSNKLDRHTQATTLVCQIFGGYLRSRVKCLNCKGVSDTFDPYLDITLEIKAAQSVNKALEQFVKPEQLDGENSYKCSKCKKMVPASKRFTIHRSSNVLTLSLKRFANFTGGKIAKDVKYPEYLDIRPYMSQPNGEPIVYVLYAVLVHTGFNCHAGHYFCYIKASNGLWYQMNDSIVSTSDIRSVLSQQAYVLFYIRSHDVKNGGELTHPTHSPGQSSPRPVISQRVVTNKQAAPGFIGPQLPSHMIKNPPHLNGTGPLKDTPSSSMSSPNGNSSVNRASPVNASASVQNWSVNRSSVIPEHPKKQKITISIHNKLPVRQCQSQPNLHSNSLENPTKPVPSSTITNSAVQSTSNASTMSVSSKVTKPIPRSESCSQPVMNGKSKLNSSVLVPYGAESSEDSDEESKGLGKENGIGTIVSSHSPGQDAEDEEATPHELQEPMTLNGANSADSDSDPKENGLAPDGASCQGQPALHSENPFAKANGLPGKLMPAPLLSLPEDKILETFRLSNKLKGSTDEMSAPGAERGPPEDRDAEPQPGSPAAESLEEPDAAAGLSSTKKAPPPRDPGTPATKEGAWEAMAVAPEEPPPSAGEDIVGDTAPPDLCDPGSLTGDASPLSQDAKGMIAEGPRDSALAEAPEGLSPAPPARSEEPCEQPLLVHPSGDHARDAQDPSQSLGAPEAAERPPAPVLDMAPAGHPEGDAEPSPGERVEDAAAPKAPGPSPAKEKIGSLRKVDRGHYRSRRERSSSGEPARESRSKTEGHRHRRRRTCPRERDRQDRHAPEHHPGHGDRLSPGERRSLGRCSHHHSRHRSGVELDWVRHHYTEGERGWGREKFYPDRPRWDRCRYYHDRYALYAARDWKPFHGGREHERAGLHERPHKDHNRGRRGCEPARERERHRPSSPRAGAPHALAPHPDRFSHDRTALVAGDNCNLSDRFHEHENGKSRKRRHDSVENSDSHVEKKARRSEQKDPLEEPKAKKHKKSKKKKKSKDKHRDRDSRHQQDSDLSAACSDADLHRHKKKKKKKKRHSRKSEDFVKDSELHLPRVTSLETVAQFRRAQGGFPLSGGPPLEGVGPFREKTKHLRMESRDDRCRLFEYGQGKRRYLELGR
Summary of the method: (§1)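 Global-median-normalised Spectronaut label-free quantities were compared by unpaired t-test, and values are average log2 ratios of fragment over vehicle. Only proteins with ≥2 unique peptides were used. HEK293T lysate (495 µg per sample) was treated in triplicate with fragment at 200 µM or vehicle for 3 h and then with Biotin-Ahx-Ub-VS at 0.5 µM final for 1 h. Labelled DUBs were then NeutrAvidin-enriched, digested with LysC and trypsin, and run by diaPASEF LC-MS/MS.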

[2] = target: USP46 (UniProt P62068)
Chain of USP46 (P62068 whole entry): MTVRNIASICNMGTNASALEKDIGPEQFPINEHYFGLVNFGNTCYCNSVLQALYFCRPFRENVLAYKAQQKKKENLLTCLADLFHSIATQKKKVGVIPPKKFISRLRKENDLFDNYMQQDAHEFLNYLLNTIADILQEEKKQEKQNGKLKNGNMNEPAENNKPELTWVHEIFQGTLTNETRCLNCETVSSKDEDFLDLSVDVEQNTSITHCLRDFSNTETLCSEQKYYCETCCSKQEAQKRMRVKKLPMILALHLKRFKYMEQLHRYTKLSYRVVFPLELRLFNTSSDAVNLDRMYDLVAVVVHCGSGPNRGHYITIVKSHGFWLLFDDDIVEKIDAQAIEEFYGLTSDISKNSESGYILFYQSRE
Summary of the method: as §1

[3] = target: T2, USP47 (UniProt Q96K76)
T2 sequence (whole entry): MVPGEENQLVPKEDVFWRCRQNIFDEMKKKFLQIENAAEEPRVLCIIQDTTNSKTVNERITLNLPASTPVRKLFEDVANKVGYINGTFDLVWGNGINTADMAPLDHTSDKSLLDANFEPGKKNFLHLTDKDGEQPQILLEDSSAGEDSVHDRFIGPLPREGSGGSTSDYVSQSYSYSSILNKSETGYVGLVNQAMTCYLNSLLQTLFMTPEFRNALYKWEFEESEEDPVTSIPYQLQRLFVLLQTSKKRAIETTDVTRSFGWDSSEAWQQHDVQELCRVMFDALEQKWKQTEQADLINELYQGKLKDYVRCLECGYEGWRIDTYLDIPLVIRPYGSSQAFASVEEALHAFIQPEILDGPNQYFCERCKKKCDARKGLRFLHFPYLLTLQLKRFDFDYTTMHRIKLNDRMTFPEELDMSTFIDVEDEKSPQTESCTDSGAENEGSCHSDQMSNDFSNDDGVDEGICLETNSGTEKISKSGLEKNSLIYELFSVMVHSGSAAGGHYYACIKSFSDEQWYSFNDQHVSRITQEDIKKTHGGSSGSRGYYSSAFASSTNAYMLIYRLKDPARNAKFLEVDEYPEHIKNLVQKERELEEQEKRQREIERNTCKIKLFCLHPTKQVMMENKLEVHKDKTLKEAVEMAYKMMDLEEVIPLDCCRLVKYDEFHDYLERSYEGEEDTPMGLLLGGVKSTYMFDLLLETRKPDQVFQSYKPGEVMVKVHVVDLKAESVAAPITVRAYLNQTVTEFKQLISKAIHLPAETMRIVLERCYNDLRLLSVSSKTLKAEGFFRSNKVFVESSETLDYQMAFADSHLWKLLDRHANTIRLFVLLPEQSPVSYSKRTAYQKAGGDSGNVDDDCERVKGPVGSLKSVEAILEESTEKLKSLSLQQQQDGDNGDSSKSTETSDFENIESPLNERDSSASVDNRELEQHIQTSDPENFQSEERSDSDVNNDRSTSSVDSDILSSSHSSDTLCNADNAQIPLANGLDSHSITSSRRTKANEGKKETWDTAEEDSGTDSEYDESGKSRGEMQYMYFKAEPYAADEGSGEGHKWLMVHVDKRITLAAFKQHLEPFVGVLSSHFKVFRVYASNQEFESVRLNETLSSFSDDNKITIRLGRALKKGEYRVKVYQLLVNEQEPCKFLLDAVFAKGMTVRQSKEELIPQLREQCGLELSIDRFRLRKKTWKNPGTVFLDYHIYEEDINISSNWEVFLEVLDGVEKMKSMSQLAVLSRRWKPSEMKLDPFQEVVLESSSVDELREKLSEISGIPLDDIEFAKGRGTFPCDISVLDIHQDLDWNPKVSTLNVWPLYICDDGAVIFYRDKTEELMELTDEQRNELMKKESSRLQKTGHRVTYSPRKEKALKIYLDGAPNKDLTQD
Summary of the method: as §1

[4] = target: T3, USP48 (UniProt Q86UV5)
T3 sequence (whole entry): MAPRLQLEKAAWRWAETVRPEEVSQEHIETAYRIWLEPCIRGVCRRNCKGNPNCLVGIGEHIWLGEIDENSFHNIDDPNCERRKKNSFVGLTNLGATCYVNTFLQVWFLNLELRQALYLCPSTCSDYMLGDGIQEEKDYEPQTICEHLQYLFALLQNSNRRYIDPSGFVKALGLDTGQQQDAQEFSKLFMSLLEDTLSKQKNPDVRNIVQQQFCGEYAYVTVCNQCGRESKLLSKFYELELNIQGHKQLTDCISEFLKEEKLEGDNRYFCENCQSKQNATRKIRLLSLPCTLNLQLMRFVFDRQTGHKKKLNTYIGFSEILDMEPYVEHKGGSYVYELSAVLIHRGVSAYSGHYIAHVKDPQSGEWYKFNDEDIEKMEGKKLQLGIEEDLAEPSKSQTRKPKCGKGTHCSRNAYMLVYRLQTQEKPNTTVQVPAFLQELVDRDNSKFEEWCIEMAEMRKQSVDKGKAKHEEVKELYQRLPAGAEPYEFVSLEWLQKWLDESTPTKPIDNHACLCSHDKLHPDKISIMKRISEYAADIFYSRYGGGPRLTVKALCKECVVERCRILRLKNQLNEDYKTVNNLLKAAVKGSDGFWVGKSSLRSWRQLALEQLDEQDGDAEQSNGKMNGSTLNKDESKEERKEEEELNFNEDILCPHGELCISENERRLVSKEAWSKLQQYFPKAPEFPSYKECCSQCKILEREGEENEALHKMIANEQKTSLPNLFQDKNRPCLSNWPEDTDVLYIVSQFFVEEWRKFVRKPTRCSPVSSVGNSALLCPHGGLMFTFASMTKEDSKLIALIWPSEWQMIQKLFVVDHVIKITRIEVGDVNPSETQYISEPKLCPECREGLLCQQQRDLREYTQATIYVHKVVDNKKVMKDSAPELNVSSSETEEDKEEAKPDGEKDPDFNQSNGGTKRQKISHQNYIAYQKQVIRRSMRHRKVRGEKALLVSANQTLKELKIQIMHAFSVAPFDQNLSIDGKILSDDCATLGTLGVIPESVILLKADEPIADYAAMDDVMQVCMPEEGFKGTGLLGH
Summary of the method: as §1

[5] = target: T4, USP5 (UniProt P45974)
T4 sequence (whole entry): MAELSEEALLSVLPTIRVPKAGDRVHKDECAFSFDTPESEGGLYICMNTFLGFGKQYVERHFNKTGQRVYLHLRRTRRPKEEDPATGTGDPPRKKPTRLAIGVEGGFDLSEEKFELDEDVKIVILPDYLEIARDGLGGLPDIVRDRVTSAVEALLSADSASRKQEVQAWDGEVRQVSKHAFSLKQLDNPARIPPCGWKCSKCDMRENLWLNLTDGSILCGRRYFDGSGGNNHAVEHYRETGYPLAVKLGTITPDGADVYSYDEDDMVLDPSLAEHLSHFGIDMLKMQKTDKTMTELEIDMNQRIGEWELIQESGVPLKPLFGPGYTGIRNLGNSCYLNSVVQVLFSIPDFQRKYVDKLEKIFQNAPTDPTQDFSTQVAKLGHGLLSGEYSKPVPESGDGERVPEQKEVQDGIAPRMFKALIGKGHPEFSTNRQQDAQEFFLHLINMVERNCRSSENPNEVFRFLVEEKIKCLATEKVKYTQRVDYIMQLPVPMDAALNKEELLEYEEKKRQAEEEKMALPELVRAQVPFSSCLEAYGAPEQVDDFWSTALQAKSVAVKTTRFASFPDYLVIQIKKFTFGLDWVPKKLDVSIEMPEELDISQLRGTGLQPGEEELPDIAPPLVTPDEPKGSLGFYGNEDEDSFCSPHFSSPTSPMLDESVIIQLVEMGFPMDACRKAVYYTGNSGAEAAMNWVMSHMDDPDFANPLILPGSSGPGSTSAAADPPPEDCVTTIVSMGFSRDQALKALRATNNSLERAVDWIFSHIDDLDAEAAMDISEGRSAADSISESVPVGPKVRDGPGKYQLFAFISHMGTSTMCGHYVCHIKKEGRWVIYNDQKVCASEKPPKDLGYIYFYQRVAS
Summary of the method: as §1

[6] = target: USP54 (UniProt Q70EL1)
Chain of USP54 (Q70EL1 whole entry): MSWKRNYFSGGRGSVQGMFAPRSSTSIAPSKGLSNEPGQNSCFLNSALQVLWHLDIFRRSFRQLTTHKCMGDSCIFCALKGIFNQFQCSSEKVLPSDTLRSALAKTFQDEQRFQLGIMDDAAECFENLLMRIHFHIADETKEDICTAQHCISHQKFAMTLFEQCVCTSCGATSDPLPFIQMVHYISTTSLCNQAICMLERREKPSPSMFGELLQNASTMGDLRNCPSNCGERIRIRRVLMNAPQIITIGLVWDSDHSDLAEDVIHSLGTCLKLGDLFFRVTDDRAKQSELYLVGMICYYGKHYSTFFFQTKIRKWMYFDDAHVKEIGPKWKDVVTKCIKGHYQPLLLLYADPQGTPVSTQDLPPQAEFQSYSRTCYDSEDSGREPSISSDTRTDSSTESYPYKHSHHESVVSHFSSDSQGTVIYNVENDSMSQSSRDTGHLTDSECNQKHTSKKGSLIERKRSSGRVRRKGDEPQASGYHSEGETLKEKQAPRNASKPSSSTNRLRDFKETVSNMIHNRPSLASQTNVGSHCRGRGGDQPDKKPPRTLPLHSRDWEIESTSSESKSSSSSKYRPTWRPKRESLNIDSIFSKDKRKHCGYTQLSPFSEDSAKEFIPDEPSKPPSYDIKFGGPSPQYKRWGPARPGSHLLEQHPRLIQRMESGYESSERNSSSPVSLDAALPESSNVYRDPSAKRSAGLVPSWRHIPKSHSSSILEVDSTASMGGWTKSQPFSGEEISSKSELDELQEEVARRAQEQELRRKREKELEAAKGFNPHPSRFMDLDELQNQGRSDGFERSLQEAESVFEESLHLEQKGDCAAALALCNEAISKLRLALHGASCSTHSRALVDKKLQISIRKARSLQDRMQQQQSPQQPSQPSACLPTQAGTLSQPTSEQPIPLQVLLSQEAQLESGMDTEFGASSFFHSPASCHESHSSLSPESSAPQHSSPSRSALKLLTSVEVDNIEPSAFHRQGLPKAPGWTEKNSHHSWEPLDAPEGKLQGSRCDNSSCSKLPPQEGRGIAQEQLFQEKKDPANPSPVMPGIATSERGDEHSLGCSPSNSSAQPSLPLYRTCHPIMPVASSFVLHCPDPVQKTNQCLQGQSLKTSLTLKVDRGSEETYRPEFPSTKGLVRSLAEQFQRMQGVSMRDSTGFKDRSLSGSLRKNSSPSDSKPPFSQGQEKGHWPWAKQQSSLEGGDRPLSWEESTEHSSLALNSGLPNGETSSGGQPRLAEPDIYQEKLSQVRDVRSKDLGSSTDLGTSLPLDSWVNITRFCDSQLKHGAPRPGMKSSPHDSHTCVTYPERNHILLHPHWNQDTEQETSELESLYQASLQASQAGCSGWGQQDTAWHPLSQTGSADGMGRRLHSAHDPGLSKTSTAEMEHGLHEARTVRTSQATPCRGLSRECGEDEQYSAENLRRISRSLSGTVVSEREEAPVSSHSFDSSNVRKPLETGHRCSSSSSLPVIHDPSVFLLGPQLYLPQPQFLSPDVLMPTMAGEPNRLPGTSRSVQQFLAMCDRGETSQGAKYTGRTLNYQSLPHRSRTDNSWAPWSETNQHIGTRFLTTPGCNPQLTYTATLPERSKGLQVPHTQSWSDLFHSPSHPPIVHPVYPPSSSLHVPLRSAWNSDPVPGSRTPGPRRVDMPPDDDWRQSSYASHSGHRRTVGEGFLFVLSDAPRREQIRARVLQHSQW
Summary of the method: as §1

[7] = target: USP7 (UniProt Q93009)
Chain of USP7 (Q93009 whole entry, looked up): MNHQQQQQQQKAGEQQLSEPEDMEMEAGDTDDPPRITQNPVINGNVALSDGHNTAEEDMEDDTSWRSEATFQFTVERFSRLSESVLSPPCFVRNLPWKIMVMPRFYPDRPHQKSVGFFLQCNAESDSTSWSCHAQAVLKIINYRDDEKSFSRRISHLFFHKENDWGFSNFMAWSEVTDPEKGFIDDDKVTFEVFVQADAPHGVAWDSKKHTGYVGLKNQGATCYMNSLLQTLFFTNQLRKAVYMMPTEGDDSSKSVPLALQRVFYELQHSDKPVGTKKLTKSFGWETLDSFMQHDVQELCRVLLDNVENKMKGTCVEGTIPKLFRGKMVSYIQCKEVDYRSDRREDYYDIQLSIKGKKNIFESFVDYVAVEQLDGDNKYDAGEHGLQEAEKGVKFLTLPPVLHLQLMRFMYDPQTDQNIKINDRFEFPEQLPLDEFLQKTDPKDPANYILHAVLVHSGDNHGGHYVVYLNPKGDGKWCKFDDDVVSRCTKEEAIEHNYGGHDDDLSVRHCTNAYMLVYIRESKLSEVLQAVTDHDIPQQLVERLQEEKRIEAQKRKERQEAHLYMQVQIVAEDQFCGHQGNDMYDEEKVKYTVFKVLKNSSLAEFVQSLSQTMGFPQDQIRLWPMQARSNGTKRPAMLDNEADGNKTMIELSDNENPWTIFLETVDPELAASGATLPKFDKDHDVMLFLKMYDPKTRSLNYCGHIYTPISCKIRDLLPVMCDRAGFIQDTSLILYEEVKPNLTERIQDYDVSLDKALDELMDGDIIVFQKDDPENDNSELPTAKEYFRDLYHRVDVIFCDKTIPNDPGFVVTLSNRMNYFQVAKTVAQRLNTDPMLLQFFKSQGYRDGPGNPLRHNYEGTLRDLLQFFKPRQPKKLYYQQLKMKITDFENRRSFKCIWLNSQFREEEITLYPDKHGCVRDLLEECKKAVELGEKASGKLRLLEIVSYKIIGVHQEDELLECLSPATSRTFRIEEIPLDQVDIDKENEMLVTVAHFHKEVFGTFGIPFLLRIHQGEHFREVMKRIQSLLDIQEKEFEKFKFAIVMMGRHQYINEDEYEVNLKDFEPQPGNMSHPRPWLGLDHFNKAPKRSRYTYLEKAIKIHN
Summary of the method: as §1

[8] = target: T5, USP8 (UniProt P40818)
T5 sequence (whole entry): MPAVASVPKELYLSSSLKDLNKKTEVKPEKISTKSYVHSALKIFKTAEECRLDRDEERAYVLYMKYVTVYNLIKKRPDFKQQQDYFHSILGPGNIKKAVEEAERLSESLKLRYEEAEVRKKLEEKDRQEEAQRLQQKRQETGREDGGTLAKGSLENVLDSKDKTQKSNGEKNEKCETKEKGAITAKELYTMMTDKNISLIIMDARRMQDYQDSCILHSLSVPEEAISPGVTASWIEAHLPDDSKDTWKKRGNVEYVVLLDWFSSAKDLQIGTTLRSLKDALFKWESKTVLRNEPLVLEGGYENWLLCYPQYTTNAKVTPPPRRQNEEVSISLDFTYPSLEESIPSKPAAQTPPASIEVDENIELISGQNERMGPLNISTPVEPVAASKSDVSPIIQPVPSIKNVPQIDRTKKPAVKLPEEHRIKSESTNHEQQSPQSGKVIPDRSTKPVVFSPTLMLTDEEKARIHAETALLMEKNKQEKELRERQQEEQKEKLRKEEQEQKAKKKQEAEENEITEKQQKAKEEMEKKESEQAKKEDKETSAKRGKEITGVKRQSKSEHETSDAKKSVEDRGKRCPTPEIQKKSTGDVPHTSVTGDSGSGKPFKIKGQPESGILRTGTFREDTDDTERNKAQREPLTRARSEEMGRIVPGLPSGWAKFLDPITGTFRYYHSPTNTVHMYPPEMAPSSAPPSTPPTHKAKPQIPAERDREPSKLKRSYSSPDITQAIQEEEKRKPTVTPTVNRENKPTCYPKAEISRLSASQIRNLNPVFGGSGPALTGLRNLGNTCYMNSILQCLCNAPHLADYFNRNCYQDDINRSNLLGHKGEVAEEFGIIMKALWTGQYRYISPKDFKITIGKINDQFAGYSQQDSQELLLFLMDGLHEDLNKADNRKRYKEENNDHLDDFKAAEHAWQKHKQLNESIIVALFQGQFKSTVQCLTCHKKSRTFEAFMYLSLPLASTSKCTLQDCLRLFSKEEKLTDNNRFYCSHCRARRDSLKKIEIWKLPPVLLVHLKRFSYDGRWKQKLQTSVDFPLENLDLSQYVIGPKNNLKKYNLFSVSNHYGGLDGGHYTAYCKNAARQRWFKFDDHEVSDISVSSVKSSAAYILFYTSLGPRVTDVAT
Summary of the method: as §1

[9] = target: USP9X (UniProt Q93008)
Summary of the method: as §1

[10] = target: UniProt O00487
Chain of UniProt O00487 (O00487 whole entry): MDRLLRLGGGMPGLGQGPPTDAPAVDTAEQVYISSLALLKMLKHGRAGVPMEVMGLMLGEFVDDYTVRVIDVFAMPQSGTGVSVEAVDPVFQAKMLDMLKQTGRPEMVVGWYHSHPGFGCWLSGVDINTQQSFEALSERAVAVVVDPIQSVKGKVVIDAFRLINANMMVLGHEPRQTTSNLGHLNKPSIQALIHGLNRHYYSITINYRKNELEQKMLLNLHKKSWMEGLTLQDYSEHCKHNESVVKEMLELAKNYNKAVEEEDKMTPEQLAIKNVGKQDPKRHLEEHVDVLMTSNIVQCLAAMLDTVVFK
Summary of the method: as §1

Measured: log2 ratio of Biotin-Ahx-Ub-VS probe labelling

COCC1C=CCCN1C(=O)CCl (stereo not given)
inactive: [1] -0.485 | [2] 0.0708 | [3] -0.789 | [4] -0.152 | [5] 0.0548 | [6] 0.237 | [7] -0.21 | [8] -0.0182 | [9] -0.16 | [10] -0.0987
